The values below come from PubChem BioAssay.

SMILES strings stand for the structures. Where “and” joins values, the source holds several entries; their conditions need not be identical. Equal entries are not always repeated. Records with an inconclusive call do not appear. Calls of active or inactive are those of the source.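 Rule for the calls, unless noted: active = compounds killing one labelled cell type while sparing the other, by normalised counts and ratio limits, not self-fluorescent; inactive = the rest.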

The nature of test [1]: stimulators of insulin release from INS-1E, primary screen, cell-based, 5 mM glucose, NPC library (AID 1117329;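 active = compound raises insulin release from rat beta cells at 5 mM glucose, no numeric limit stated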). Particulars: rat INS-1E insulin secretion, at 10 µM, stronger effect = higher value.
The nature of test [2]: growth inhibition of GSK3B-pretreated HCT116 cells – cell-based, CellTiter-Glo, 0.2 to 20 µM (AID 1117336;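 active = compounds lowering colon cancer cell viability after pretreatment blocking the GSK3B kinase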). To be noted: HCT116 viability after GSK3B inhibitor, at 20 µM, stronger effect = higher value.
Test [3] is described as follows: inhibition of endothelial tube formation, primary screen, imaging, VEGF stimulated, CD31 staining, tube area, NPC library (AID 1117340;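 active = compound that reduces growth-factor-driven endothelial tube area in a mixed cell culture, no cutoff stated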). To be noted: VEGF-stimulated ADSC/ECFC co-culture, at 10 µM, stronger effect = higher value.
Test [4] can be described thus: glucagon-like peptide 1 release enhancers, primary assay, NCI-H716 cell line, NPC library (AID 1117341;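 active = compound raises GLP1 secretion from the human gut endocrine cells, with no numeric limit stated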). To be noted: NCI-H716 cells, at 10 µM, stronger effect = higher value.
Test [5] can be described thus: HCT116 colon cancer cell growth inhibition, primary screen, CellTiter-Glo luminescence, NPC library (AID 1117342;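 active = compounds that lower survival of HCT116 colon cancer cells in the luminescence readout, no numeric limit stated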). Particulars: at 20 µM (top of the series).
Test [6] can be described thus: CellTiter-Glo luminescent readout of SW480 viability loss, NPC library primary (AID 1117343;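 active = compounds that lower viability of the colon cancer cells in the luminescence readout, with no numeric limit stated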). To be noted: CellTiter-Glo luminescence; at 20 µM (top of the series). A general note: Cellular ATP, detected with luciferase, serves as a proxy for viable cell number.
A short description of test [7]: decreased DLD-1 cellular survival, CellTiter-Glo luminescent readout, NPC compound collection, primary HTS (AID 1117346;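 active = compounds that lower survival of DLD-1 colon cancer cells in the luminescence readout, no cutoff given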). Particulars: DLD-1 viability, CellTiter-Glo luminescence; at 20 µM (top of the series).
Test [8] is described as follows: differential killing of epithelial or mesenchymal cells, primary screen, imaging, PC-3E GFP, TEM4-18 mCherry, co-culture (AID 1345086).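 For all read-outs here: cells exposed to compound for 72 h before imaging.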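 For red/green cell ratio (normalised): normalised mesenchymal count divided by normalised epithelial count so high means epithelial killing.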 To be noted: imaging cell counts, at 1 µM; for red/green cell ratio (normalised): actives lie on both sides, counts scaled to control wells, 1 = unselective.
Test [9] in a line: growth inhibition of DIPG glioma cells, dose response, cell-based, SU-DIPG-XVII, MIPE5.0, CellTiter-Glo, qHTS (AID 1347060; cut-off not given, nearly all actives have AC50 up to about 26 µM). To be noted: SU-DIPG-XVII viability, CellTiter-Glo ATP luminescence.
The nature of test [10]: growth inhibition of DIPG glioma cells, dose response, cell-based, SU-DIPG-XIII, MIPE4.0, CellTiter-Glo, qHTS (AID 1347061; cut-off not given, nearly all actives have AC50 up to about 37 µM;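 note: cells exposed to compound for 48 hours before readout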). To be noted: SU-DIPG-XIII viability, CellTiter-Glo ATP luminescence.
Test [11] is described as follows: growth inhibition of DIPG glioma cells, dose response, cell-based, JHH-DIPG-1, MIPE4.0, CellTiter-Glo, qHTS (AID 1347062; cut-off not given, nearly all actives have AC50 up to about 27 µM). To be noted: JHH-DIPG-1 viability, CellTiter-Glo ATP luminescence.
Test [12] is described as follows: growth inhibition of DIPG glioma cells, dose response, cell-based, SU-DIPG-IV, MIPE4.0, CellTiter-Glo, qHTS (AID 1347063; cut-off not given, nearly all actives have AC50 up to about 30 µM;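 note: compound exposure lasted 48 hours before the viability readout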). To be noted: SU-DIPG-IV viability, CellTiter-Glo ATP luminescence.
Test [13] can be described thus: growth inhibition of DIPG glioma cells, dose response, cell-based, SU-DIPG-XIII, MIPE5.0, CellTiter-Glo, qHTS (AID 1347064; cut-off not given, nearly all actives have AC50 up to about 23 µM). To be noted: SU-DIPG-XIII viability, CellTiter-Glo ATP luminescence.
Test [14] concerns Aerobactin synthetase IucA (Klebsiella pneumoniae). The test is described as follows: IucA aerobactin synthetase inhibitors, biochemical, Tocris library, absorbance (AID 1345561; call rule not given here;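 note: 100% = enzyme without compound and 0% = no enzyme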). To be noted: purified IucA enzyme assay, absorbance (OD) read-out; stronger effect = lower value;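 tested at 8 µM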.
Setting [15] is: measured here: epithelial PC-3E GFP cell survival.
[16] abbreviates: measured here: mesenchymal TEM4-18 mCherry cell survival.

With `Cc1nc(-c2ccc(OCC(C)C)c(C#N)c2)sc1C(=O)O`, the insulin secretion stimulation in test [1] is 3.8% (inactive). Also, the viability decrease in test [2] was 25.8% (inactive). For the same compound, the tube area decrease in test [3] is -47.3% (inactive). Further, the GLP1 secretion stimulation in test [4] was 4.1% (inactive). For the same compound, the inhibition of viability in test [5] was 25.4% (inactive). Also, the viability decrease (inhibition) in test [6] is 57.5% (active); in [7] it was 28.7% (inactive). For the same compound, the red/green cell ratio (normalised) in test [8] is 1 (inactive). Moreover, the normalised cell number in test [8] (setting [15]) and in [8] (setting [16]) was 1.08 in each case. The call in test [9], in test [10], in test [11], in test [12] and in [13] was inactive.
Turning to `NCCS(=O)(=O)O`, the insulin secretion stimulation in test [1] was 2.6% (inactive). In test [2], the viability decrease was -1.3% (inactive). Moreover, the tube area decrease in test [3] is -12% (inactive). Moreover, the GLP1 secretion stimulation in [4] was 0.3% (inactive). In test [5], the inhibition of viability is -12.3% (inactive). For the same compound, the viability decrease (inhibition) in test [6] was -4.6% (inactive); in test [7], -1.5% (inactive). In addition, the red/green cell ratio (normalised) in test [8] was 0.92 (inactive) and 0.87 (inactive). The normalised cell number in [8] (setting [15]) was 1.27 and 1.13; in test [8] (setting [16]), 1.17 and 0.99. Besides, the result in test [9], in test [10], in test [11] and in test [12] was inactive.
Consider `Oc1ccc(OCc2ccccc2)cc1`, for which, in test [1], the insulin secretion stimulation was -0.6% (inactive). Further, the viability decrease in test [2] was -36.6% (inactive). In addition, the tube area decrease in [3] was 0.5% (inactive). Further, the GLP1 secretion stimulation in [4] was 2.7% (inactive). Besides, the inhibition of viability in [5] was -6.37% (inactive). The viability decrease (inhibition) was 5.3% (inactive) in test [6] and 4.6% (inactive) in test [7]. Also, in [8], the red/green cell ratio (normalised) was 1.06 (inactive) and 1.09 (inactive) and 0.97 (inactive). Also, the normalised cell number is 0.97 and 1.09 and 0.95 in test [8] (setting [15]); 1.03 and 1.19 and 0.92 in test [8] (setting [16]). Also, the outcome in [9], in [10], in [11], in [12] and in test [13] was inactive.
`C#CCN[C@@H]1CCc2ccccc21`: the insulin secretion stimulation in test [1] is 2.6% (inactive). Further, in test [2], the viability decrease was -29.8% (inactive). Besides, the tube area decrease in test [3] is 3.2% (inactive). Moreover, in test [4], the GLP1 secretion stimulation is 0% (inactive). For the same compound, in test [5], the inhibition of viability was -2% (inactive). Also, the viability decrease (inhibition) in [6] is -41% (inactive); in [7] it was -21.6% (inactive). Besides, the red/green cell ratio (normalised) in [8] was 0.97 (inactive). Further, the normalised cell number in [8] (setting [15]) worked out at 0.98; in test [8] (setting [16]), 0.94. For the same compound, the compound was classed as inactive in test [9], in [10], in test [11], in [12] and in [13].
Consider `CO[C@@H]1[C@@H](OC(N)=O)[C@@H](O)[C@H](Oc2ccc3c(O)c(NC(=O)c4ccc(O)c(CC=C(C)C)c4)c(=O)oc3c2C)OC1(C)C`, for which the insulin secretion stimulation in [1] was -0.3% (inactive). For the same compound, the viability decrease in test [2] is -78.9% (inactive). For the same compound, in test [3], the tube area decrease is -1.9% (inactive). Further, the GLP1 secretion stimulation in [4] was 0.7% (inactive). In addition, the inhibition of viability in test [5] was -1.6% (inactive). The viability decrease (inhibition) in [6] was -22.2% (inactive); in test [7], -21.8% (inactive). For the same compound, the red/green cell ratio (normalised) in test [8] was 1.14 (inactive). Moreover, the normalised cell number in test [8] (setting [15]) came out at 1.07; in [8] (setting [16]), 1.21. Moreover, the outcome in [9], in [10], in test [11], in [12] and in test [13] was inactive.
With `C#C[C@]1(O)CC[C@H]2[C@@H]3CCc4cc(OC)ccc4[C@H]3CC[C@@]21C`, the insulin secretion stimulation in test [1] is 0.5% (inactive). Further, the viability decrease in [2] was 1.9% (inactive). Further, in test [3], the tube area decrease is 10.3% (inactive). In test [4], the GLP1 secretion stimulation was 16.1% (inactive). For the same compound, the inhibition of viability in test [5] was 45% (inactive). Moreover, the viability decrease (inhibition) was 110% (active) in [6] and 26.6% (inactive) in [7]. Moreover, the outcome in test [11], in [12] and in [13] was inactive.
In the case of `C[C@@H]1CN(c2c(F)c(N)c3c(=O)c(C(=O)O)cn(C4CC4)c3c2F)C[C@H](C)N1`, the insulin secretion stimulation in [1] was 2.1% (inactive). For the same compound, in [2], the viability decrease is 13.2% (inactive). The tube area decrease in test [3] is -14.6% (inactive). For the same compound, in test [4], the GLP1 secretion stimulation is 0.3% (inactive). Moreover, in test [5], the inhibition of viability was 23.4% (inactive). For the same compound, the results for the viability decrease (inhibition) in test [6] and in test [7] were -0.6% (inactive) and -18.8% (inactive), respectively. Further, in test [8], the red/green cell ratio (normalised) is 0.99 (inactive). The normalised cell number in test [8] (setting [15]) was found to be 1.12; in test [8] (setting [16]), 1.11. Further, the compound was classed as inactive in test [9], in test [10], in [11], in test [12] and in [13].
The term remaining activity denotes the signal under treatment as a percentage of the control signal. In the case of `CN1CCN2c3ccccc3Cc3ccccc3C2C1` (configuration not stated), the insulin secretion stimulation in test [1] is 43.4% (active). The viability decrease in [2] was 6.5% (inactive). Further, in [3], the tube area decrease was 26.3% (inactive). In addition, the GLP1 secretion stimulation in test [4] is 3.1% (inactive). The inhibition of viability in test [5] was 20.5% (inactive). Further, the figures for the viability decrease (inhibition) in test [6] and in [7] were 76% (active) and 6.6% (inactive), respectively. Moreover, the red/green cell ratio (normalised) in test [8] was 1.03 (inactive). Besides, the normalised cell number in test [8] (setting [15]) was 1.24; in [8] (setting [16]), 1.28. Moreover, the remaining activity in [14] was 115% (inactive). In addition, the call in test [10], in test [11] and in test [12] was inactive.
Consider `O=C(O)CSCC(=O)NC1CCSC1=O` (configuration not stated), for which the insulin secretion stimulation in test [1] is -1.9% (inactive). The viability decrease in test [2] was -4% (inactive). Also, the tube area decrease in [3] is -2.7% (inactive). The GLP1 secretion stimulation in test [4] is -0.3% (inactive). In addition, the inhibition of viability in test [5] was 9% (inactive). The viability decrease (inhibition) is 15.2% (inactive) in test [6] and -4.25% (inactive) in [7]. Further, in test [8], the red/green cell ratio (normalised) is 1.25 (inactive). Moreover, the normalised cell number worked out at 0.94 in test [8] (setting [15]) and 1.17 in test [8] (setting [16]). Further, the call in test [9], in test [10], in test [11] and in test [12] was inactive.
